SARS PLpro yeast – qHTS of Yeast-based Assay for SARS-CoV PLP; S. cerevisiae expressing SARS-CoV PLpro, growth rescue; Potency, µM (top dose mostly 32.9 µM), hits mostly activators; actives 0.19% (n = 330,000); AID 485353, 2010; calls by dose curve; also: nearly all actives have a fitted effect of over 55% in size
AMA1-RON2 inh – qHTS for Inhibitors of AMA1-RON; Towards Development of Antimalarial Drug Lead: Primary Screen. Potency, µM (titrated, usually from 58.2 µM), actives largely listed as inhibitors. AID 720542, 2013. AlphaScreen AMA1-biotinylated RON2 peptide binding. actives 0.2% (n = 360,000); also: nearly all actives have a fitted effect of over 45% in size
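AMA1 (3D7) with his tag at 25 nM final met compounds first, then biotinylated RON2 peptide at 25 nM; detection used donor plus acceptor beads, 10 µg/mL apiece, read by AlphaScreen after 30 min at room temperature.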
Pf growth 96h – Primary qHTS for delayed death inhibitors of the malarial parasite plastid, 96 hour incubation. P. falciparum luciferase reporter growth, 96 h. Potency, µM (highest dose often 28.7 µM), hits mostly inhibitors. actives 6.9% (n = 320,000). AID 504834, 2011
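96 h incubation, 37 C, 5% CO2, of luciferase-reporter P. falciparum-infected RBCs (2% hematocrit, 0.05% parasitemia final) with test compounds; endpoint luminescence.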
Pf growth 48h – Primary qHTS for delayed death inhibitors of the malarial parasite plastid, 48 hour incubation | Potency, µM (highest dose often 28.7 µM), most hits filed as inhibitors | actives 5.9% (n = 310,000) | P. falciparum luciferase growth in erythrocytes, 48 h
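Here the parasites carry a stable luciferase gene and grow inside erythrocytes in Albumax-based RPMI medium with compound for one erythrocytic cycle. Activity is scored as loss of luminescent signal.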
A number is an active result; – = inactive; ? = inconclusive; · = not tested or not shown; [ ] = another dose, or the depositor's remark. In the library only some 9.4% were active in any assay of this set; here they are far more common. Unless noted, calls follow the shape of the dose curve; as a rule, active = well fitted curve in the direction sought with a large enough effect; inconclusive = small, poorly fitted or top-dose-only effect, or another doubt; inactive = no such curve, though single readings can be large; an effect the other way counts as inactive or inconclusive.

SMILES | SARS PLpro yeast | AMA1-RON2 inh | Pf growth 96h | Pf growth 48h
CCCN(CC(=O)Nc1ccccc1C)C(=O)c1cc(C)oc1C | – | – | – | –
O=C(Nc1ccc2oc(=O)ccc2c1)c1ccc(-c2cccc([N+](=O)[O-])c2)o1 | – | – | ? | 4.1µM
Fc1cnc(N2CCOCC2)nc1N1CCOCC1 | – | – | – | –
Cc1ccc(C(O)P(=O)(OC2CCCCC2)OC2CCCCC2)cc1 (stereo not drawn) | – | – | ? | ·
CCOc1ccc(C(CCc2ccccc2)NC(=O)c2ccccc2OC)cc1OCC (stereo not drawn) | – | – | ? | ·
COc1ccc(CCNS(=O)(=O)c2ccc3c(c2)CC(C)N3C(=O)C2CC2)cc1OC (stereo not drawn) | · | – | · | ·
CCCCC(CCC(=O)O)(C(=O)OCC)c1csc(Nc2ccc(C)cc2)n1 (stereo not drawn) | – | – | 4.7µM | –
COc1cc(/C=C/C(=O)OCC(=O)NCc2cccs2)ccc1OCC#N | – | – | – | –
O=C(COC(=O)c1ccc([N+](=O)[O-])s1)NCCc1ccccc1 | – | – | – | –
O=C(CN(C(=O)Cn1nnc(-c2cccs2)n1)c1ccc2c(c1)OCCO2)NCc1ccccc1 | – | – | ? | ?
Clc1nc(N2CCOCC2)ncc1Br | – | – | 1.85µM | 2.62µM
CCOP(=O)(OCC)C(Nc1cccc(C(F)(F)F)c1)c1ccc(F)cc1 (stereo not drawn) | – | – | ? | ?
Cc1cc(N2CCN(C)CC2)nc2ccc(NC(=S)N3CCCCC3)cc12 | – | – | 9.28µM | 3.29µM
Cc1cc(C)c2oc(C(=O)N(Cc3ccccc3)c3ccccn3)cc(=O)c2c1 | – | – | ? | 12µM
COC(=O)C1=C(C)NC(=O)/C1=C\c1cc(C)n(-c2c(C)cccc2C)c1C | – | – | 2.6µM | ·
O=P(OC1CCCCC1)(OC1CCCCC1)C(O)c1c(Cl)cccc1Cl (stereo not drawn) | – | – | 5.22µM | 10.4µM
Cc1ccc(NS(=O)(=O)c2c(C(=O)N3CCOCC3)c(C)n(C)c2C)cc1C | – | – | – | –
CCOc1ncccc1C(=O)OCC(=O)Nc1ccc(C)c(S(=O)(=O)N(C)C)c1 | – | – | – | –
CCOC(=O)C(NC(=O)NCc1ccc(F)cc1)(OCC)C(F)(F)F (stereo not drawn) | – | – | – | –
Cc1ccc(S(=O)(=O)N(C)C)cc1NC(=O)COc1ccccc1C(=O)Nc1ccccc1 | – | – | ? | 11.7µM
COC(=O)C1=C(N)Oc2cc(C)[nH]c(=O)c2C1c1cc(OC)c(OC)c(OC)c1 (stereo not drawn) | – | – | – | 10µM
CC(=O)c1ccc(N2CCN(C(=O)/C=C/c3cccs3)CC2)cc1 | – | – | – | –
CCCOP(=O)(c1ccc(N(C)C)cc1)C(O)c1ccc(Cl)cc1Cl (stereo not drawn) | – | – | 13µM | 7.4µM
CCc1ccccc1-n1nnc(-c2ccccc2)n1 | – | – | – | –
Cc1cccnc1C(NC(=O)C1CCN(CCOc2ccc(Cl)cc2Cl)CC1)c1ccc(Cl)cc1 (stereo not drawn) | · | – | · | ·
SMILES | SARS PLpro yeast | AMA1-RON2 inh | Pf growth 96h | Pf growth 48h
Cc1ccc(C(C)C)c(OCC(=O)Nc2ccc3c(c2)nc(CCN2CCCCC2)n3C)c1 | – | – | – | ?
CCc1ccc(CN2C(=O)CCC2(C)C(=O)NC2CCCC2)cc1 (stereo not drawn) | – | – | · | –
Cc1c(C)c2cc(Cl)c(OCC(=O)NCCCN3CCCC3=O)cc2oc1=O | · | – | · | ·
COc1ccc([C@]23Cc4c(ccc5ccccc45)C(O2)C2=C(CCCC2=O)O3)cc1 | –[6.58 µM] | · | ? | –[5.75 µM]
CCOP(=O)(c1ccccc1)c1nc(-c2ccccc2C)oc1N1CCCCC1 (stereo not drawn) | – | – | – | 13µM
Cc1ccc(O)c(C(=O)c2cc(C(=O)NCc3ccccc3)c(=O)n(Cc3ccccc3)c2)c1 | – | – | ? | 3.7µM
CCC(C)Sc1ccc([C@@H]2[C@H]3C(=O)N(C)C(=O)[C@H]3[C@]3(C(=O)OC)CCCN23)cc1 (stereo partly drawn) | – | – | · | ·
O=C(CSc1nc2ccccc2c(=O)n1-c1ccccc1)N/N=C/C=C/c1ccccc1[N+](=O)[O-] | – | – | ? | 9.3µM
C=C(C)Cn1c(CCn2c3ccccc3c3ccccc32)n[nH]c1=S | – | – | 7.4µM | –
CCCOP(=O)(OCCC)C(Nc1cccc(C(F)(F)F)c1)c1ccc(C)cc1 (stereo not drawn) | – | – | 11.7µM | ?
COc1ccccc1NC(=O)CSc1nnc(Cn2cnc3ccccc32)o1 | – | – | – | –
Cc1ccc(C(=O)CCNc2ccc(Cl)cc2)o1 | – | – | 10µM | ·
O=C(CSc1nc2ccccc2c(=O)n1-c1ccc(F)cc1)Nc1ccc2c(c1)CCC2 | – | – | 9.28µM | 9.28µM
Cc1ccc(S(=O)(=O)N2CCN(c3nc(CN4CCCC4)nc4sc(C)c(C)c34)CC2)cc1 | – | – | ? | 4.7µM
NCCCC(N)(C(=O)O)C(F)F (stereo not drawn) | – | – | – | –
CCOC(=O)C1CCCN(C(=O)CCCn2nc(C)n3c(cc4sccc43)c2=O)C1 (stereo not drawn) | – | – | 2.9µM | ·
COc1ccc2c(c1)OC[C@H]1[C@H]2N2C(=O)c3cc(OC)ccc3NC(=O)[C@@]2(C)[C@H]1c1ccccc1 | – | – | 6.57µM | 5.22µM
CCOC(=O)c1cc2cc(CC(=O)c3ccc(OCC)cc3O)ccc2o1 | – | – | – | ·
CCN(CC)CCn1c(=S)[nH]c2cc(C(=O)N3CC=C(c4ccccc4)CC3)ccc2c1=O | – | · | ? | ?
Cc1ccc(-n2c(SCC(=O)Nc3cccc(S(=O)(=O)NC4=NCCCCC4)c3)nc3ccccc3c2=O)cc1 | – | – | 3.7µM | ?
COCCn1c(=S)[nH]c2cc(C(=O)N3CCN(c4cccc(Cl)c4)CC3)ccc2c1=O | – | – | 11.7µM | –
O=C(CN1C(=O)COc2ccc(Cl)cc21)Nc1ccc2c(c1)OCCO2 | – | – | · | –
CN(C)c1ccc(P(=O)(OCc2ccccc2)C(O)c2ccc(Br)cc2)cc1 (stereo not drawn) | – | – | ? | ?
Cc1ccccc1-c1nc(P(=O)(c2ccccc2)c2ccccc2)c(N2CCOCC2)o1 | – | – | ? | 15µM
CC(=O)c1cnc(N(C)C)s1 | – | – | 13µM | –
O=C(CCc1ccccc1)Nc1cc2c(cc1Cl)OCCO2 | – | – | – | –
CCOc1ccccc1NC(=O)c1cc(C(=O)c2cc(OC)ccc2O)coc1=N | – | – | 2.33µM | 4.65µM
O=C(Nc1ccc(N2CCOCC2)c(Cl)c1)c1ccc([N+](=O)[O-])o1 | – | – | – | 10µM
CC1(C)C(=O)Nc2ccccc2N1C(=O)CN1C(=O)NC(CCc2ccccc2)C1=O (stereo not drawn) | – | – | ? | ?
CCOC(=O)Cc1csc(Nc2c(C)n(C)n(-c3ccccc3)c2=O)n1 | – | – | – | –

Bioassay records (PubChem)
